Reference: PubChem BioAssay (NCI)
Compounds without any hit were thinned out: in the full panel of roughly 79,000, 15% have a hit. Unmarked numbers belong to inactive results. Active and inactive are the calls of the source. Rule as the data show it: active = growth inhibition above about 70%; inactive = the rest.

Assay: NCI Yeast Anticancer Drug Screen. Data for the mgt1 strain (AID 153)
Conditions: S. cerevisiae mgt1 mutant growth inhibition, stronger effect = higher value
Method: Growth inhibition of yeast strains with defined genetic alterations is measured as a screen for potential anti-cancer activity. Selected strains with alterations in DNA damage repair or cell cycle control were exposed to compounds and growth inhibition was measured relative to vehicle treated controls. The strain used in this assay is mgt1

| Structure (SMILES) | growth inhibition (at 1.2 µM) | growth inhibition (at 3.7 µM) | growth inhibition (at 11.0 µM) | growth inhibition (at 33.0 µM) | growth inhibition (at 100.0 µM) |
| --- | --- | --- | --- | --- | --- |
| COC1C=COC2(C)Oc3c(C)c(O)c4c(c3C2=O)/C(=N/C2CCC(O)OC2C)C=C(NC(=O)/C(C)=C\C(=O)C2CC2C(O)C(C)C(O)C(C)C(OC(C)=O)C1C)C4=O (stereo not given) | 0% | -4% | -1% | 29% | 80% (active) |
| Cc1cccc2c(C(O)CBr)cc(-c3ccc(Cl)cc3)nc12 (stereo not given) | -2% | -1% | 98% (active) | 97% (active) | 92% (active) |
| O=c1c2ccccc2ncn1COCc1ccccc1 | -17% | -14% | -11% | 1% | 21% |
| Oc1ccc(NCn2c(=S)sc3ccccc32)cc1 | 14% | 17% | 37% | 87% (active) | 98% (active) |
| O=Nc1cccnc1N=O | 5% | 25% | 79% (active) | 99% (active) | 99% (active) |
| O=C(Nc1ccc(Cl)cc1)OCC#CCCl | 89% (active) | 96% (active) | 98% (active) | 98% (active) | 98% (active) |
| CC1CCN(CCC(=O)c2ccc(Cl)cc2)CC1 | -1% | 4% | 20% | 35% | 52% |
| O=S(=O)(CCCl)c1ccccc1Cl | 1% | 1% | 41% | 96% (active) | 98% (active) |
